For 29 molecules, inhibition and activity results are on record in PubChem BioAssay.

Some of the results follow. Active and inactive are the calls of the source. Unless noted, no stated cut-off is given here; in the data, active means activity above about 50%; inactive means the rest.

The target of assay [1] is PEG-3 (UniProt Q6IN02). Description: inhibition of PEG-3 promoter-driven reporter – cell-based, HeLa, luciferase, CREF/GAPDH counter-screen panel, dose response (AID 624167). The following applies: HeLa PEG-Prom luciferase reporter, overnight, CREF/GAPDH counter-screens; run 1, dose range 1, at 100 µM (top of the series). On the technique in general: The purpose of a counterscreen is to sort out artefacts and off-target activity.

Assay [2] deals with PEG-3 (UniProt Q6IN02). Described as above. Conditions: HeLa PEG-Prom luciferase reporter, overnight, CREF/GAPDH counter-screens; run 2, dose range 1, at 100 µM (top of the series). For orientation: In a reporter assay the amount or activity of a reporter protein is the signal.
Assay [3] has as its system Rat fibroblasts (CREF). Described as above. Conditions: CREF/GAPDH counter-screens; run 1, dose range 1, at 100 µM (top of the series).
Assay [4] concerns Rat fibroblasts (CREF). The description is as above. The following applies: CREF/GAPDH counter-screens; run 2, dose range 1, at 100 µM (top of the series).
In assay [5] the target is Tumor necrosis factor receptor superfamily member 10B (Homo sapiens) (UniProt O14763). Nature of the assay: viability loss of caspase-8 NB7 cells with TRAIL – with/without TRAIL, luminescence panel, confirmation (AID 651596). Conditions: NB7 neuroblastoma + caspase-8, TRAIL sensitization, NB7 Caspase-8, with TRAIL, mean of runs, at 10 µM, stronger effect = higher value.
Test in assay [6]: as above
Conditions: NB7 neuroblastoma + caspase-8, without TRAIL, NB7 Caspase-8, without TRAIL, mean of runs, at 10 µM.

A short description of assay [7]: NFkB reporter suppression in cystic fibrosis bronchial cells – cell-based, uHTS hits, panel, cytotoxicity readout, dose response (AID 624344). Conditions: CF bronchial epithelial cells, PAF-induced NFkB reporter inhibition, with PAF, run 1; at 79 µM (top of the series).
Test in assay [8]: as above
The following applies: CF bronchial epithelial cells, PAF-induced NFkB reporter inhibition, with PAF, run 2; at 79 µM (top of the series).

Assay [9] in a line: HIF-2a driven luciferase blockers, single dose – luminescence, 786-0 RCC cells, confirmation (AID 651580;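 active means mean inhibition across four replicates of at least 40 percent at the single tested concentration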). The following applies: HIF-2a luciferase reporter luminescence, overnight, at 18.8 µM, stronger effect = higher value.
A short description of assay [10]: HIF-1a luciferase reporter signal reduction – MiaPaCa-2 cells, single concentration, counter-screen for HIF-2a inhibitor project, confirmation (AID 651589;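 active means mean inhibition of the reporter signal across four replicates at the single tested dose of 50% or more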). The following applies: MiaPaCa-2 HIF-1a luciferase reporter, desferoxamine, overnight; at 18.8 µM; stronger effect = higher value.

Chain of PEG-3 (Q6IN02 whole entry, looked up): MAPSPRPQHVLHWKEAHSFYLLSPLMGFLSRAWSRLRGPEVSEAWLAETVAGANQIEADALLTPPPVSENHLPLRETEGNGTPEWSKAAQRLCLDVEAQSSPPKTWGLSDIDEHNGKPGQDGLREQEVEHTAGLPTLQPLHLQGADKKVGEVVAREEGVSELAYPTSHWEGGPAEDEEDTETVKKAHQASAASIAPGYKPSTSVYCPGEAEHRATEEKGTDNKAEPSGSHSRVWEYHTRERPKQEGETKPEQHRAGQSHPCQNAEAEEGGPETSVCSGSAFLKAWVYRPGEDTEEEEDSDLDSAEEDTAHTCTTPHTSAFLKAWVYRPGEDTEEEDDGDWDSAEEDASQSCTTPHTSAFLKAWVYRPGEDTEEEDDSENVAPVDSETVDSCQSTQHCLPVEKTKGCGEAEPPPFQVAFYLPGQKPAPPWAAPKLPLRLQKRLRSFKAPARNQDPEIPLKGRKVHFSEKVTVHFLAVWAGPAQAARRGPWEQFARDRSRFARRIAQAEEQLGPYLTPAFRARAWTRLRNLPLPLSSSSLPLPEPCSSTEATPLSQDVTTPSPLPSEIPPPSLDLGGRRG
Chain of Tumor necrosis factor receptor superfamily member 10B (Homo sapiens) (O14763 whole entry, looked up): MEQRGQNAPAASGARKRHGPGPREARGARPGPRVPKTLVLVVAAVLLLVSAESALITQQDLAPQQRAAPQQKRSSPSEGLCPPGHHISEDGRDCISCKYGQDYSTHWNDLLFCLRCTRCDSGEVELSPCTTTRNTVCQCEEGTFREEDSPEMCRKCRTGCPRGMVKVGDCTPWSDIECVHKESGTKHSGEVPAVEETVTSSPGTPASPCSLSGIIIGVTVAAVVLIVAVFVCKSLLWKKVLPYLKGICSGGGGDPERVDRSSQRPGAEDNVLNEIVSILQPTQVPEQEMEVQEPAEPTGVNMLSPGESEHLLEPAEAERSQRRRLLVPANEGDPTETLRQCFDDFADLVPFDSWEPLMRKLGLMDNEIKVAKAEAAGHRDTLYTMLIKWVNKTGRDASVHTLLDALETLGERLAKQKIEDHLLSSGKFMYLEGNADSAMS

As usually defined, the inhibition is the relative decrease from the control value, in per cent. For the molecule `Cc1cccc(C)c1-n1nnnc1C(c1ccccc1OC(F)(F)F)N1CCC(n2c(=O)[nH]c3ccccc32)CC1` (centres undefined), the inhibition turned out to be 49.4% with PEG-3 [1] and 42% with PEG-3 [2].
Regarding `c1ccc(-c2cc(-c3ccccc3)[n+](-c3ccccc3)c(-c3ccccc3)c2)cc1`, the inhibition turned out to be 98.2% with PEG-3 [1] and 99.1% with PEG-3 [2].
Turning to `COC(COC(N)=O)C1=C(N2CC2)C(=O)C(C)=C(N2CC2)C1=O` (centres undefined), the inhibition with PEG-3 [1] amounted to 102%; with PEG-3 [2], 101%; with Rat fibroblasts (CREF) [3], 100%; in the assay with Rat fibroblasts (CREF) [4], 98.7%.
For the molecule `CC1=CC2OC3CC4OC(=O)C=CC=CC(C(C)O)OCC(O)C(C)CC(=O)OCC2(CC1O)C4(C)C31CO1` (centres undefined), the inhibition with PEG-3 [1] was determined as 101%; with PEG-3 [2], 99.3%. Besides, the activity came to 92.3% in assay [5] and 97.7% in [6].
For `O=c1c2ccccc2nc(CSc2ncnc3nc[nH]c23)n1-c1ccc(Cl)c(Cl)c1`, the values for the inhibition in the assay with PEG-3 [1] and in the assay with PEG-3 [2] were -43.1% and 33.8%, respectively.
The matching figures for `O=Cc1cn(Cc2ccc(Br)cc2)c2ccccc12`: 41.6% and 72.9%.
`CC(=O)OC1CC[C@]2(C#N)[C@H]3CC[C@]4(C)[C@H](C5C=CC(=O)O5)CCC4(O)C3CCC2(O)C1` (some centres undefined): the inhibition with PEG-3 [1] is 98.6%; with PEG-3 [2], 99.5%; with Rat fibroblasts (CREF) [3], -10.8%; in the assay with Rat fibroblasts (CREF) [4] it was 7.93%.
With `CC(=O)OC1(C)CC(C)C(=O)C(C(O)CC2CC(=O)NC(=O)C2)C1` (centres undefined), the inhibition with PEG-3 [1] was determined as 96.1%; with PEG-3 [2] it was 94.4%; in the assay with Rat fibroblasts (CREF) [3], 61.8%; with Rat fibroblasts (CREF) [4], 56.4%; in [7], 117%; in assay [8], 108%.
For `CCC(c1nnnn1-c1ccc2c(c1)OCCO2)N1CCC(n2c(=O)[nH]c3ccccc32)CC1` (centres undefined), the inhibition with PEG-3 [1] was 101%; with PEG-3 [2], 102%; in the assay on Rat fibroblasts (CREF) [3], 76.5%; with Rat fibroblasts (CREF) [4] it was 63.2%.
On to `CC(=O)c1c(C)n(C2CCCCC2)c2ccc(O)cc12`, for which the inhibition in [7] was 95.6%; in [8] it was 102%.
With `COC1C(O)C(C)OC(OC2CCC3(C=O)C(CCC4C3CCC3(C)C(C5=CC(=O)OC5)CCC43O)C2)C1O` (centres undefined), the values for the inhibition in assay [9] and in assay [10] were 40% (inactive) and 105% (active), respectively. Also, the activity in assay [5] turned out to be 85.2%; in [6], 91.8%.
`C=C1C(C)C2C(Cc3ccccc3)NC(=O)C23OC(=O)/C=C/C(O)CCCC(C)C/C=C/C3C1O` (centres undefined): the inhibition in [7] was determined as 104%; in assay [8], 103%.
On the same counts, the results for `COc1cc2c(c(OC)c1OC)-c1ccc(O)cc1C(NC(C)=O)CC2` (centres undefined) are -101% and 0.843%.
On the same counts, the results for `O=c1[nH]c2ccccc2n1C1CCN(C(c2cccc3ccccc23)c2nnnn2Cc2ccccc2)CC1` (centres undefined) are 103% and 101%.
Regarding `C[C@H]1C[C@@H](C)C(=O)[C@@H]([C@H](O)CC2CC(=O)NC(=O)C2)C1`, the inhibition is 107% in assay [7] and 113% in assay [8].
The matching figures for `COc1ccc(C[C@H]2NC[C@H](O)[C@H]2OC(C)=O)cc1`: 114% and 106%.
The matching figures for `C[C@H]1CCCC(=O)CCC/C=C/c2cc(O)cc(O)c2C(=O)O1`: 102% and 114%.
On to `CCC(C)(O)C(=O)OC1C(=O)OC2CC3C(C)=CC(=O)C(O)C3(C)C3C4(O)OCC23C1C(C)C4O` (centres undefined), for which the inhibition in [9] is 55.2% (active); in assay [10], 101% (active).
For the molecule `CN(C)C(=O)Oc1ccc(OCc2nc3ccccc3[nH]2)cc1`, the activity in assay [5] amounted to 75.7%; in assay [6] it was 78.1%.
With `COc1ccc2c(c1)[nH]c1c(C)nccc12`, the results for the inhibition in assay [7] and in assay [8] were 113% and 97.6%, respectively.
The matching figures for `COc1ccc(-n2nnnc2C(c2cccc(OC)c2OC)N2CCC(n3c(=O)[nH]c4ccccc43)CC2)cc1` (centres undefined): 99.3% and 97.4%.
`Cc1cccc(C)c1-n1nnnc1C(CCc1ccccc1)N1CCC(n2c(=O)[nH]c3ccccc32)CC1` (centres undefined): the activity is 90.2% in assay [5] and 82% in assay [6].
In the case of `COc1ccc(-n2nnnc2C(CCc2ccccc2)N2CCC(n3c(=O)[nH]c4ccccc43)CC2)cc1` (centres undefined), the inhibition came out at 103% in assay [7] and 101% in assay [8]. The results for the activity in assay [5] and in assay [6] were 91.1% and 88.8%, respectively.
Take `COc1cc(C2c3cc4c(c(O)c3CC3COC(=O)C32)OCO4)cc(OC)c1OC` (centres undefined): the inhibition in [7] came out at 110%; in [8], 85%.
On the same counts, the results for `COc1ccc(-n2nnnc2C(CCSC)N2CCC(n3c(=O)[nH]c4ccccc43)CC2)cc1` (centres undefined) are 97.9% and 108%.
On the same counts, the results for `C=CC[C@@H](CC/C=C/C=C/CC/C=C\[C@@H]1CSC([C@@H]2C[C@@H]2C)=N1)OC` are 91.9% and 64.9%.
The matching figures for `COc1ccc(-n2nnnc2C(c2cccs2)N2CCC(n3c(=O)[nH]c4ccccc43)CC2)cc1` (centres undefined): 102% and 102%.
For `CCOC(=O)[C@]12Cc3ccc(C)cc3[C@H]1N(C1CCCCC1)C(=O)c1ccccc12`, the activity in assay [5] turned out to be 90.7%; in assay [6] it was 90.5%.
The matching figures for `CC1CCC(C(C)C)C(OC(=O)Cn2c(COc3ccccc3)[n+](C)c3ccccc32)C1` (centres undefined): 66.9% and 57.7%.
